According to article PMC6602471:

biological target: RUNX1 (Homo sapiens, UniProt Q01196 1-453); assay: custom PBM; custom protein-binding microarray; buffer, salt, pH and temperature not stated; high values mean tight binding; details: dsDNA, one strand shown
Sequence (Q01196 whole entry): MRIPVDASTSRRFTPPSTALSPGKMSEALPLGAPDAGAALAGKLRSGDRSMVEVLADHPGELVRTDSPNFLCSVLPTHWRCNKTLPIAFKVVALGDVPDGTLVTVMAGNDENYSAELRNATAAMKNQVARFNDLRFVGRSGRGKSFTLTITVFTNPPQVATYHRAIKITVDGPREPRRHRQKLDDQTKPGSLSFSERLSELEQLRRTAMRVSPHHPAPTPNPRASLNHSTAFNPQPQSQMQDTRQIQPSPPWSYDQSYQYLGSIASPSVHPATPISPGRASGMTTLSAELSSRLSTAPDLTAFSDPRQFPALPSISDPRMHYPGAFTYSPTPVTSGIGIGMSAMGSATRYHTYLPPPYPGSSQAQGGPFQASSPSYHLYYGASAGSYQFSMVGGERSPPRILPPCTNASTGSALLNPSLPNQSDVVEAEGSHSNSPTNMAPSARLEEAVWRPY

Binding signal, 11.6 log fluorescence intensity:
CGCGCACTCTGTGGTTGGGCACATACGCACACATACACATACACACATACACATACGCAC
CGCGCACTTTGTGGTTGCGCACATACGCACACATACACATACACACATACACATACGCAC

Binding signal, 11 log fluorescence intensity:
GCGCACATTTCCCGTCAATCATACACGCACACATACACATACACACATACACATACGCAC
GCATACGGCTGACCTCAGCCACATACGCACACATACACATACACACATACACATACGCAC
GCGCACATTTCCCGTATATCATACACGCACACATACACATACACACATACACATACGCAC
GCGCACATTTCCCGTAACTCATACACGCACACATACACATACACACATACACATACGCAC
GCGCACATTTCCCGTAAATCATACACGCACACATACACATACACACATACACATACGCAC
GCATACAGCTGACGTCAGCCACATACGCACACATACACATACACACATACACATACGCAC
GCATACGGCGGACGTCAGCCACATACGCACACATACACATACACACATACACATACGCAC
GCGCACATTTCCCGTGAATCATACACGCACACATACACATACACACATACACATACGCAC
CGCGCACTGTGTGGTTGCGCACATACGCACACATACACATACACACATACACATACGCAC
GCGCACATTTCCCGTAAACCATACACGCACACATACACATACACACATACACATACGCAC

Binding signal, 10.9 log fluorescence intensity:
GCATACGGCTGACTTCAGCCACATACGCACACATACACATACACACATACACATACGCAC
CGCGCACTCTGTGCTTGCGCACATACGCACACATACACATACACACATACACATACGCAC
GCGCATATTTCCCGTAAATCATACACGCACACATACACATACACACATACACATACGCAC
GCGCACATTGCCCGTAAATCATACACGCACACATACACATACACACATACACATACGCAC
GCGCACATTTCCTGTAAATCATACACGCACACATACACATACACACATACACATACGCAC
GCGCACATCTCCCGTAAATCATACACGCACACATACACATACACACATACACATACGCAC
GCATACGGCTGACGTCATCCACATACGCACACATACACATACACACATACACATACGCAC
CGCGCACTCTCTGGTTGCGCACATACGCACACATACACATACACACATACACATACGCAC
GCATACGGCTGACGTCAGTCACATACGCACACATACACATACACACATACACATACGCAC
GCATACGGCTGACGTCAGCAACATACGCACACATACACATACACACATACACATACGCAC
CGCGCACTCTGGGGTTGCGCACATACGCACACATACACATACACACATACACATACGCAC
GCATACGGGTGACGTCAGCCACATACGCACACATACACATACACACATACACATACGCAC

Binding signal, 11.2 log fluorescence intensity:
CGCGCACACTGTGGTTGCGCACATACGCACACATACACATACACACATACACATACGCAC

Binding signal, 11.3 log fluorescence intensity:
CGCGCACTCTGTGGTTGTGCACATACGCACACATACACATACACACATACACATACGCAC

Binding signal, 11.7 log fluorescence intensity:
CGCGCACTCTGTGGTTACGCACATACGCACACATACACATACACACATACACATACGCAC

Binding signal, 11.4 log fluorescence intensity:
CGCGCTCTCTGTGGTTGCGCACATACGCACACATACACATACACACATACACATACGCAC
CGCGCACTCTGTGGTTGCTCACATACGCACACATACACATACACACATACACATACGCAC

Binding signal, 11.5 log fluorescence intensity:
CGCGCACTCTGTGGTTGAGCACATACGCACACATACACATACACACATACACATACGCAC
CGCGCCCTCTGTGGTTGCGCACATACGCACACATACACATACACACATACACATACGCAC

Binding signal, 11.1 log fluorescence intensity:
GCGCACATTTTCCGTAAATCATACACGCACACATACACATACACACATACACATACGCAC
CGCGCAATCTGTGGTTGCGCACATACGCACACATACACATACACACATACACATACGCAC
